The record followed here is PubChem BioAssay (NCATS).

Common to all, as to test: Primary qHTS to identify gynecologic anti-cancer compounds using libraries of approved drugs and bioactive compounds (AID 1345084); note: nearly all actives have a fitted effect of over 55% in size
For test [1], the system named is CAOV3. The conditions noted are these: Gynecologic cancer cell panel viability, ATPlite luminescence, 48 h; series mostly up to 57.5 µM. In short, it runs like this:
(§1)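 In this quantitative HTS, cell killing is estimated from loss of ATP-dependent luciferase light. Cells see five compound concentrations over a 48 h exposure.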
In general terms: Cellular ATP, detected with luciferase, serves as a proxy for viable cell number.

Test [2] has as its system HeLa. The conditions noted are these: Gynecologic cancer cell panel viability, ATPlite luminescence, 48 h; series mostly up to 57.5 µM. The essentials: as §1
For test [3], the system named is JEG-3. The note with it: Gynecologic cancer cell panel viability, ATPlite luminescence, 48 h; series mostly up to 57.5 µM. The essentials: as §1
In test [4] the test system is Es-2. The conditions noted are these: Gynecologic cancer cell panel viability, ATPlite luminescence, 48 h; series mostly up to 57.5 µM. The essentials:
as §1

In test [5] the test system is Hek293T. The conditions noted are these: Gynecologic cancer cell panel viability, ATPlite luminescence, 48 h, control line for the selectivity index; series mostly up to 57.5 µM. In short, it runs like this:
as §1

Test [6] concerns CASKI. The conditions noted are these: Gynecologic cancer cell panel viability, ATPlite luminescence, 48 h; series mostly up to 57.5 µM. In short, it runs like this: as §1

Results filed as inconclusive are left out. Values without a mark were called inactive. The source made the active and inactive calls. Calls come from the whole dose curve; as a rule, active = well fitted cell-killing curve with a large enough effect; inconclusive = small, poorly fitted or top-dose-only effect, or effect the other way; inactive = flat fitted curve, though single readings scatter.
% is set by controls: 0 for no effect and ±100 for the full control effect; potency is the fitted concentration of half-maximal effect.

Consider `Cc1csc2c(N[C@@H](C)CN3CCN(S(=O)(=O)c4ccc(Cl)c(Cl)c4)CC3)ncnc12`, for which the Potency result in test [1], in test [2] and in test [3] was “inactive” in each case.

Turning to `COc1cc(O)c2c(c1)/C=C/C[C@H](O)[C@H](O)C(=O)/C=C\C[C@H](C)OC2=O`, the Potency is 22.4 µM (active) in test [1], 15.8 µM (active) in test [4] and 15.8 µM (active) in test [5]. The Potency result in test [3] is “inactive”.

Consider `CN(C)CCN(Cc1ccc(-c2ccc(CNCCc3ccccc3)cc2)cc1)C(=O)CCC1CCCC1`, for which the figures for the Potency in test [1] and in test [3] were 5.62 µM (active) and 25.1 µM (active), respectively.

For the compound `C=C(NC(=O)C(=C)NC(=O)c1csc(C2=NC3c4csc(n4)C4NC(=O)c5csc(n5)C(C(C)(O)C(C)O)NC(=O)C5CSC(=N5)/C(=C/C)NC(=O)C(C(C)O)NC(=O)c5csc(n5)C3(CC2)NC(=O)C(C)NC(=O)C(=C)NC(=O)C(C)NC(=O)C(C(C)CC)NC2C=Cc3c(C(C)O)cc(nc3C2O)C(=O)OC4C)n1)C(N)=O` (stereo not given), the Potency in test [1] was 25.1 µM (active); in test [5], 17.8 µM (active). For the same compound, the Potency entry in test [2] was “inactive”.

As for `C[C@H](Nc1ncnc2nc[nH]c12)c1cc2cccc(Cl)c2c(=O)n1-c1ccccc1`, the Potency entry in test [1], in test [4], in test [2] and in test [3] was “inactive” each time.

Consider `COc1cc2c(Nc3cc(F)c(Cl)c(Cl)c3)ncnc2cc1OCC1CCCN(C)CCC1`, for which, in test [1], the Potency was 12.6 µM (active). Besides, in test [3], the Potency result was “inactive”.

Regarding `NCCOc1cc(C(=O)Nc2cc(OCCN)c3ccccc3n2)nc(C(=O)Nc2cc(OCCN)c3ccccc3n2)c1`, the Potency entry in test [1], in test [4], in test [5] and in test [3] was “inactive” each time.

With `CO[C@@H]1CC(OC2CCC3(C)C(CCC45CCC(C6=CC(=O)OC6)C(C)(CCC43)C5=O)C2)O[C@H](C)[C@@H]1O[C@@H]1O[C@H](CO[C@@H]2O[C@H](CO)[C@@H](O)[C@H](O)[C@H]2O)[C@@H](O)[C@H](O)[C@H]1O` (stereo not given in full), in test [6], the activity change, negative = cytotoxicity is -0.149% [at 11.6 µM]. For the same compound, the Potency in test [4] was 3.16 µM (active).

For the compound `Cn1c(=O)c2c(ncn2Cc2ccc(C(C)(C)C)cc2)n(C)c1=O`, the Potency result in test [1] was “inactive”. Besides, in test [3], the Potency was 14.1 µM (active).

Consider `N#Cc1ccc(Nc2nc(-c3ccc(O)cc3O)cs2)cc1C(F)(F)F`, for which the Potency in test [6] was 20 µM (active); in test [4], 14.1 µM (active); in test [2], 7.94 µM (active).

As for `CCOC(=O)c1cnc2ccc(-c3cncc(NS(=O)(=O)c4ccccc4)c3)cn12`, the Potency in test [6] is 2 µM (active); in test [4], 3.16 µM (active); in test [2], 1.58 µM (active); in test [5] it was 1.78 µM (active); in test [3], 7.08 µM (active).

For the compound `CC1CCCC(O)CC(=O)c2c(O)cc(O)cc2CC(=O)O1` (stereo not given), the Potency entry in test [1] and in test [3] was “inactive” each time.

`N#Cc1ccc(COc2ccc(-c3cccc4nc(NC(=O)C5CC5)nn34)cc2)cn1`: the Potency entry in test [6], in test [4], in test [2], in test [5] and in test [3] was “inactive” throughout.

For `COc1ccccc1C(=O)Nc1cccc(NC(=O)c2cccc(C)c2)c1`, the Potency entry in test [6], in test [4], in test [2], in test [5] and in test [3] was “inactive” throughout.

Take `CC(C)C[C@@H]1NC(=O)[C@@H]2C[C@@]34C[C@@H]5[C@@]6(C)CCCC(C)(C)C6CC[C@@]5(C)N(c5ccccc53)[C@H]4N2C1=O` (stereo not given in full): the Potency entry in test [1] and in test [2] was “inactive” in each case.

For the compound `Nc1nc(Nc2ccc3c(c2)CCC(N2CCCC2)CC3)nn1-c1cc2c(nn1)-c1ccccc1CCC2` (stereo not given), the Potency in test [1] was 7.94 µM (active). Besides, in test [3], the Potency entry is “inactive”.

As to `Cn1nc(-c2ccc(C(F)(F)F)cc2)nc2c(=O)n(C)c(=O)nc1-2`, the Potency was 10 µM (active) in test [1], 15.8 µM (active) in test [4], 20 µM (active) in test [2] and 10 µM (active) in test [3].

In the case of `Cc1cc(N2CCN(C(=O)Oc3ccc(-c4ccccc4)cn3)CC2)c2ccccc2n1`, the Potency entry in test [1] and in test [2] was “inactive” each time.

In the case of `CC1=CC2/C=C(\C)CCC(O)C(=O)C(O)CC(=O)C23C(=O)NC(CC(C)C)C3C1C` (stereo not given), the Potency result in test [6], in test [4], in test [2], in test [5] and in test [3] was “inactive” each time.

Turning to `C=C1CC[C@@H]2[C@](C)(CO)[C@H](O)CC[C@@]2(C)[C@@H]1C/C=C1/C(=O)OCC1O` (stereo not given in full), the Potency result in test [1], in test [2] and in test [3] was “inactive” throughout.

Turning to `CC(C)=CCC/C(C)=C/COCC1OC(n2ccc(=O)[nH]c2=O)C(O)C1O` (stereo not given), the Potency result in test [6], in test [4], in test [2], in test [5] and in test [3] was “inactive” throughout.

Consider `Cc1nnc(C[C@@H]2C=C(c3ccc(Cl)cc3)c3ccccc3-n3c(C)nnc32)o1`, for which the Potency result in test [6] is “inactive”. In test [4], the Potency is 12.6 µM (active).

Consider `CC12CCC(OC3OC(CO)C(O)C(O)C3OC3OC(CO)C(O)C(O)C3O)CC1CCC1C2CCC2(C)/C(=C3/COC(=O)C3)CCC12O` (stereo not given), for which the Potency entry in test [6], in test [4], in test [2], in test [5] and in test [3] was “inactive” in each case.

Consider `Fc1ccc(-n2cc(CCCCN3CCC4(CC3)OCc3ccccc34)c3ccccc32)cc1`, for which the Potency result in test [6], in test [4], in test [2], in test [5] and in test [3] was “inactive” in each case.

Turning to `CC(C)n1nc(C#Cc2ccccc2)c2c(N)ncnc21`, the Potency result in test [6], in test [4], in test [2] and in test [5] was “inactive” each time.
